About 5,800 (36%) of roughly 16,000 compounds were called active. Inconclusive results (about 23%) are left out. The call rests on the fitted dose curve; in most records, active means well fitted curve in the direction sought with a large enough effect; inconclusive means small, poorly fitted or top-dose-only effect, or effect the other way; inactive means no such curve, though single readings can be large or run the other way. The list shows a part of the results.
molecular target: Cytochrome P450 2C19 (Homo sapiens) (UniProt P33261); assay: Cytochrome panel assay with activity outcomes; conditions: recombinant CYP, pro-luciferin dealkylation, luminescence, p450-cyp2c19; series mostly up to 57.1 µM; activity, negative = inhibition: at the top concentration
On the % scale 0 is the no-effect control and ±100 the full control effect.

Chain of Cytochrome P450 2C19 (Homo sapiens) (P33261 whole entry, looked up): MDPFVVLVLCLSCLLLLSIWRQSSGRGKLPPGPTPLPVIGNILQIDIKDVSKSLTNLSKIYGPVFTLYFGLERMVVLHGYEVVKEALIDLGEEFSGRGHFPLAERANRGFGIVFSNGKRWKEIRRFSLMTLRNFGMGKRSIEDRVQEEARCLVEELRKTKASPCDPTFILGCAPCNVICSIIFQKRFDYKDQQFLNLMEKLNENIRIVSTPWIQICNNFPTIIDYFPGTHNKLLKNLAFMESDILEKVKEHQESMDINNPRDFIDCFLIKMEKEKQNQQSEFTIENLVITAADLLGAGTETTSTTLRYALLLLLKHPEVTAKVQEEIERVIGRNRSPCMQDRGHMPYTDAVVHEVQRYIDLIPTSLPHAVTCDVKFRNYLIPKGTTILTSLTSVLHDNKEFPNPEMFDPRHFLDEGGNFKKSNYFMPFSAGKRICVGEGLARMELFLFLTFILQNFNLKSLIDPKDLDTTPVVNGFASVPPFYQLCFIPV

activity, negative = inhibition, inactive:
CCCCN(C)Cc1c(C)[nH]c2ccc(Cl)cc2c1=O -27.8%
N#Cc1cccc(-c2ccc3ncnc(NCc4ccccc4)c3c2)c1 -32.2%
CC(=O)O[C@H]1C2=CO[C@H](C)[C@H]3[C@H]4C5=C([C@H](O)[C@H]6O[C@@H]6C5=O)[C@H](O[C@H]4C)[C@@]23C(=O)[C@H]2O[C@@H]21 11.4% [at 11.4 µM]
CO[C@H]1COC(=O)C/C=C\[C@H](C)COC(=O)[C@@H](OCc2ccccc2)/C=C\[C@@H]1C -37% [at 11.4 µM]
Cc1cc(C)c[n+](CC(=O)c2cc3ccccc3oc2=O)c1 4.16%
COC(=O)N1CCC2(CCCN(c3ccc(-c4ccccc4)cc3)C2)CC1 -24.4%
O=C1Nc2ccccc2C1=Nc1cccc2ncccc12 27.9% [at 11.4 µM]
C#CCCCO/N=C1/C[C@@H](O)[C@@H](O)[C@@H]2[C@@H]3C(=O)N(C4CCCCC4)C(=O)[C@H]3CC[C@H]12 4.77% [at 11.4 µM]
O=C(O)CCC(=O)N1CCOc2ccc(Cl)cc21 -15.9%
N[C@@H]1[C@@H]2[C@@H]3C[C@H]4N(CC[C@@]14C(=O)C(=O)O)CC3=CCO[C@@H]2CC(=O)O -13.5% [at 11.4 µM]
O=C1[C@H]2CCn3c(=O)n(-c4ccccc4)c(=O)n3[C@H]2[C@H](O)[C@H]2O[C@@H]12 -1.55% [at 11.4 µM]
COCC(=O)N1CCC2(CC1)CN(C(=O)Nc1cccc(F)c1)C2 -7.41%
N#Cc1cccc(-c2ccc3ncnc(N4CCNCC4)c3c2)c1 -32.6%
O=C(Nc1ccccc1)N1CCC2(CCNCC2)CC1 -11.1%
COc1cccc(/C=N/NC(=O)C(=O)NCc2cccnc2)c1 -29.3%
COc1ccc(NC(=O)N2CC[C@@]3(CCCN(C(C)=O)C3)C2)cc1 -14.5%
O=S(=O)(c1ccccc1)N1CCC[C@@]2(CCN(C(c3ccccc3)c3ccccc3)C2)C1 -11.9%
c1ccc2sc(SCCSc3nc4ccccc4s3)nc2c1 6.86% [at 11.4 µM]
O=C(c1ccncc1)N1CCC2(CCCN(Cc3ccccc3)C2)CC1 -1.19%
CC(C)=CCC/C(C)=C/CO/N=C1/C[C@@H](O)[C@@H](O)[C@@H]2[C@@H]3C(=O)N(C(C)(C)C)C(=O)[C@H]3CC[C@H]12 12.2% [at 11.4 µM]
COc1ccc(C(=O)Nc2ccc(C(=O)OCC(=O)c3ccccc3)cc2)cc1 -13.4%
COC(=O)[C@@H]1O[C@@H](SCCN)[C@@H](O)[C@H](O)[C@H]1O 31.9% [at 11.4 µM]
Cc1nc2cnc(Oc3ccccc3)nc2n(-c2ccccc2)c1=O -27.5%
[O-][n+]1c(CN2CCCCC2)nc2cccc3c2c1-c1ccccc1-3 9.09% [at 11.4 µM]

AC50, active:
CCNCc1cc(OCC)c(OCC(=O)NCCc2ccccc2)cc1Cl 1.58 µM
Cc1ccc(C)c(N2CCN(C(=O)c3ccc4nc(-c5ccco5)c(-c5ccco5)nc4c3)CC2)c1 8.91 µM
CNc1ncncc1-c1ccc(C(=O)N(C)C)cc1 25.1 µM
CC/C=C\CC[C@H](OC(=O)c1ccc(Br)cc1)C1=CCCCC1=O 2 µM
O=C(CN1CCN(Cc2ccccc2)CC1)N1CCCc2c1c(=O)oc1ccc(O)cc21 3.55 µM
CN1CCN(c2nc3cc(C(F)(F)F)ccc3n3cccc23)CC1 12.6 µM
COc1cccc(-c2nccc(N(C)Cc3ccco3)n2)c1 5.01 µM
Cc1ccc(C(=O)CN(C(=O)c2ccc(Cl)cc2)N2C(=O)c3ccccc3C2=O)cc1 15.8 µM
CCOC(=O)C1=C(CN2c3ccccc3CC2C)NC(=O)NC1c1ccccc1 (stereo not drawn) 7.08 µM
Cc1ccc(C(C2C(=O)CC(C)(C)CC2=O)C2C(=O)CC(C)(C)CC2=O)s1 11.2 µM
Cc1c(C)n(C)c2ccc(C(=O)Nc3cccc4ccccc34)cc12 3.55 µM
Cc1oc(-c2ccccc2F)nc1CSCC(=O)NCc1ccc2c(c1)OCO2 1.78 µM
c1ccc(-c2nc(NCCCn3ccnc3)c3oc4ccccc4c3n2)cc1 0.158 µM
O=C(Nc1nnc(C2CC2)s1)c1ccncc1 17.8 µM
C/C(=N\NC(=O)CSCc1ccc(Cl)cc1)c1ccc2c(c1)OCCO2 1.26 µM
COC(=O)c1c(NC(=O)c2ccco2)sc2c1CCC2 4.47 µM
COc1cc(C2C(=O)N(C3CCCC3)CC(=O)N2Cc2ccco2)ccc1OC(C)C (stereo not drawn) 4.47 µM
S=C(Nc1ccc2cn[nH]c2c1)Nc1ccc2cn[nH]c2c1 1 µM

AC50, inactive:
Cc1ccnc2nc(C(=O)OCC(=O)Nc3ccc4c(c3)OC(F)(F)O4)nn12
